# Measured values from PubChem BioAssay (EPA / NIEHS).
# Activity calls are given as the source filed them. The calls were made as follows: active = hit-call score of the fitted dose curve at least 0.9, where 1 is the maximum; inactive = score below 0.9.
# How the values were obtained:
# Conditions in all cases: mRNA level, 48 h; actives raise or lower the signal
# [1] = read-out: Cyclin D1 (CCND1), CCND1 (gene 595); assay: LTEA_HepaRG_CCND1: Life Technologies and Expression Analysis (LTEA) Assay for Cyclin D1 (CCND1) using HepaRG (AID 2283451)
# Summary of the method: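 Expression of CCND1 was quantified by qRT-PCR on Fluidigm arrays using ACTB, GAPDH and POLR2A as reference genes. HepaRG cultures, plated 48 h beforehand, were dosed for 48 h at up to 100 uM (half-log, 8 points) in 0.5% DMSO.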
# [2] = read-out: catalase (CAT), CAT (gene 847); assay: LTEA_HepaRG_CAT: Life Technologies and Expression Analysis (LTEA) Assay for catalase (CAT) using HepaRG (AID 2283452)
# Summary of the method: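 Expression of CAT was quantified by TaqMan qRT-PCR with ACTB/GAPDH/POLR2A normalization after 48 h chemical exposure of HepaRG. Eight-point half-log series, top 100 uM, in 0.5% DMSO; gain or loss fitted against vehicle.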
# [3] = read-out: flavin-containing dimethylaniline monooxygenases 3 (FMO3), FMO3 (gene 2328); assay: LTEA_HepaRG_FMO3: Life Technologies and Expression Analysis (LTEA) Assay for flavin-containing dimethylaniline monooxygenases 3 (FMO3) using HepaRG (AID 2283453)
# Summary of the method: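 FMO3 transcript quantified by TaqMan qRT-PCR against three housekeeping genes after 48 h chemical exposure of HepaRG cells. Eight-point half-log series, top 100 uM, 0.5% DMSO vehicle; phenobarbital 1mM induction control; up- or down-regulation fitted.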
# [4] = read-out: Cytochrome P450 (CYP1A1), CYP1A1 (gene 1543); assay: LTEA_HepaRG_CYP1A1: Life Technologies and Expression Analysis (LTEA) Assay for Cytochrome P450 (CYP1A1) using HepaRG (AID 2283454)
# Summary of the method: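 CYP1A1 transcript levels measured by Fluidigm qRT-PCR against three housekeeping genes, 48 h after chemical dosing of human HepaRG cells (highest concentration 100 uM, half-log steps, 0.5% DMSO vehicle). Gain or loss of signal fitted relative to DMSO.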
# [5] = read-out: CFLAR gene, CFLAR (gene 8837); assay: LTEA_HepaRG_CFLAR: Life Technologies and Expression Analysis (LTEA) Assay for CFLAR gene using HepaRG (AID 2283455)
# Summary of the method: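 Transcript level by qRT-PCR (normalized to ACTB, GAPDH and POLR2A) after 48 h chemical exposure of HepaRG cells, top concentration 100 uM with half-log steps, 0.5% DMSO vehicle, duplicates; fitted bidirectionally against DMSO baseline.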
# [6] = read-out: Forkhead box O1 (FOXO1), FOXO1 (gene 2308); assay: LTEA_HepaRG_FOXO1: Life Technologies and Expression Analysis (LTEA) Assay for Forkhead box O1 (FOXO1) using HepaRG (AID 2283456)
# Summary of the method: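 FOXO1 transcript quantified by qRT-PCR after 48 h chemical exposure (top 100 uM, half-log steps, 0.5% DMSO) of HepaRG cells, housekeeping-normalized (ACTB/GAPDH/POLR2A). Changes fitted in both directions relative to vehicle.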
# [7] = read-out: growth arrest and DNA damage 45 (GADD45A), GADD45A (gene 1647); assay: LTEA_HepaRG_GADD45A: Life Technologies and Expression Analysis (LTEA) Assay for growth arrest and DNA damage 45 (GADD45A) using HepaRG (AID 2283458)
# Summary of the method: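 GADD45A expression was measured by TaqMan qRT-PCR against three housekeeping genes (ACTB, GAPDH, POLR2A) after 48 h treatment of HepaRG cells. Eight-point half-log series up to 100 uM in 0.5% DMSO, run in duplicate.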
# [8] = read-out: Forkhead box O3 (FOXO3), FOXO3 (gene 2309); assay: LTEA_HepaRG_FOXO3: Life Technologies and Expression Analysis (LTEA) Assay for Forkhead box O3 (FOXO3) using HepaRG (AID 2283459)
# Summary of the method: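 FOXO3 transcript measured by qRT-PCR (normalized to ACTB, GAPDH, POLR2A) after 48 h exposure of HepaRG cells in serum-free induction medium. Duplicates, eight half-log concentrations up to 100 uM, 0.5% DMSO; gain or loss fitted against DMSO.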
# [9] = read-out: ABC Transporter (ABCB1), ABCB1 (gene 5243); assay: LTEA_HepaRG_ABCB1: Life Technologies and Expression Analysis (LTEA) Assay for ABC Transporter (ABCB1) using HepaRG (AID 2283460)
# Summary of the method: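 ABCB1 transcript level measured by TaqMan qRT-PCR against three housekeeping genes after 48 h chemical exposure of differentiated HepaRG cells. Top concentration 100 uM, half-log steps, eight points, 0.5% DMSO vehicle; bidirectional fit relative to DMSO.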
# [10] = read-out: growth arrest and DNA damage 45 (GADD45B), GADD45B (gene 4616); assay: LTEA_HepaRG_GADD45B: Life Technologies and Expression Analysis (LTEA) Assay for growth arrest and DNA damage 45 (GADD45B) using HepaRG (AID 2283461)
# Summary of the method: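 Transcript level quantified by Fluidigm TaqMan qRT-PCR with three housekeeping genes for normalization, analyzed for up- or down-regulation against 0.5% DMSO. HepaRG cultures dosed 48 h at eight half-log concentrations up to 100 uM, duplicates.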
# [11] = read-out: ABC Transporter (ABCC3), ABCC3 (gene 8714); assay: LTEA_HepaRG_ABCC3: Life Technologies and Expression Analysis (LTEA) Assay for ABC Transporter (ABCC3) using HepaRG (AID 2283462)
# Summary of the method: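 Transcript level by TaqMan qRT-PCR, normalised to three housekeeping genes, fitted in both directions relative to vehicle. Chemicals tested in duplicate at eight half-log concentrations up to 100 uM for 48 h on HepaRG cells (0.5% DMSO).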
# [12] = read-out: ABC Transporter (ABCB11), ABCB11 (gene 8647); assay: LTEA_HepaRG_ABCB11: Life Technologies and Expression Analysis (LTEA) Assay for ABC Transporter (ABCB11) using HepaRG (AID 2283463)
# Summary of the method: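 ABCB11 transcript levels quantified by TaqMan qRT-PCR against three housekeeping genes after 48 h chemical exposure of HepaRG cultures. Concentrations up to 100 uM in half-log steps, 0.5% DMSO vehicle; both induction and suppression scored.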
# [13] = read-out: ABC Transporter (ABCC2), ABCC2 (gene 1244); assay: LTEA_HepaRG_ABCC2: Life Technologies and Expression Analysis (LTEA) Assay for ABC Transporter (ABCC2) using HepaRG (AID 2283464)
# Summary of the method: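 Endpoint is ABCC2 transcript level from qRT-PCR, normalized to three housekeeping genes and fitted bidirectionally relative to DMSO. Human HepaRG cells received test chemical for 48 h at up to 100 uM (8 points, half-log steps, 0.5% DMSO), duplicate wells.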
# [14] = read-out: Broad substrate specificity ATP-binding cassette transporter ABCG2 (Homo sapiens) (UniProt Q9UNQ0); assay: LTEA_HepaRG_ABCG2: Life Technologies and Expression Analysis (LTEA) Assay for ABC Transporter (ABCG2) using HepaRG (AID 2283465)
# Summary of the method: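 ABCG2 transcript was quantified by TaqMan qRT-PCR against three housekeeping genes in HepaRG cells. Cells were treated in duplicate for 48 h across an 8-point half-log series up to 100 uM, with 0.5% DMSO vehicle. Gain or loss versus DMSO was fit.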
# [15] = read-out: ATP-citrate lyase (ACLY), ACLY (gene 47); assay: LTEA_HepaRG_ACLY: Life Technologies and Expression Analysis (LTEA) Assay for ATP-citrate lyase (ACLY) using HepaRG (AID 2283466)
# Summary of the method: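 ACLY mRNA quantified by qRT-PCR on Fluidigm arrays against three housekeeping genes, after 48 h chemical treatment of HepaRG cells (top concentration 100 uM, half-log steps, 0.5% DMSO vehicle). Up- or down-regulation fitted relative to DMSO.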
# [16] = read-out: Peroxisomal acyl-coenzyme A oxidase 1 (ACOX1) gene, ACOX1 (gene 51); assay: LTEA_HepaRG_ACOX1: Life Technologies and Expression Analysis (LTEA) Assay for Peroxisomal acyl-coenzyme A oxidase 1 (ACOX1) gene using HepaRG (AID 2283467)
# Summary of the method: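 ACOX1 transcript levels were quantified by TaqMan qRT-PCR against three housekeeping genes after 48 h chemical exposure of differentiated human HepaRG cells. Exposure used eight half-log steps topping at 100 uM, 0.5% DMSO vehicle, in duplicate. Bidirectional curve fits were made relative to DMSO.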
# [17] = read-out: Alkaline Phosphatase, Placental (ALPP) gene, ALPP (gene 250); assay: LTEA_HepaRG_ALPP: Life Technologies and Expression Analysis (LTEA) Assay for Alkaline Phosphatase, Placental (ALPP) gene using HepaRG (AID 2283468)
# Summary of the method: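 ALPP transcript level, measured by qRT-PCR and normalized to three housekeeping genes (ACTB, GAPDH, POLR2A), after 48 h dosing of differentiated HepaRG in serum-free induction medium. Top concentration 100 uM with half-log dilutions (8 points, 0.5% DMSO, duplicates); bidirectional fitting relative to DMSO.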
# [18] = read-out: Bcl-2 (BAD) gene, BAD (gene 572); assay: LTEA_HepaRG_BAD: Life Technologies and Expression Analysis (LTEA) Assay for Bcl-2 (BAD) gene using HepaRG (AID 2283469)
# Summary of the method: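 Read-out: qRT-PCR of BAD mRNA, normalized to three housekeeping genes. Human HepaRG cultures got 48 h chemical exposure in 0.5% DMSO, duplicate eight-point half-log series topping at 100 uM. Gain or loss of signal fitted versus DMSO vehicle.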
# Sequence of Broad substrate specificity ATP-binding cassette transporter ABCG2 (Homo sapiens) (Q9UNQ0 whole entry, looked up): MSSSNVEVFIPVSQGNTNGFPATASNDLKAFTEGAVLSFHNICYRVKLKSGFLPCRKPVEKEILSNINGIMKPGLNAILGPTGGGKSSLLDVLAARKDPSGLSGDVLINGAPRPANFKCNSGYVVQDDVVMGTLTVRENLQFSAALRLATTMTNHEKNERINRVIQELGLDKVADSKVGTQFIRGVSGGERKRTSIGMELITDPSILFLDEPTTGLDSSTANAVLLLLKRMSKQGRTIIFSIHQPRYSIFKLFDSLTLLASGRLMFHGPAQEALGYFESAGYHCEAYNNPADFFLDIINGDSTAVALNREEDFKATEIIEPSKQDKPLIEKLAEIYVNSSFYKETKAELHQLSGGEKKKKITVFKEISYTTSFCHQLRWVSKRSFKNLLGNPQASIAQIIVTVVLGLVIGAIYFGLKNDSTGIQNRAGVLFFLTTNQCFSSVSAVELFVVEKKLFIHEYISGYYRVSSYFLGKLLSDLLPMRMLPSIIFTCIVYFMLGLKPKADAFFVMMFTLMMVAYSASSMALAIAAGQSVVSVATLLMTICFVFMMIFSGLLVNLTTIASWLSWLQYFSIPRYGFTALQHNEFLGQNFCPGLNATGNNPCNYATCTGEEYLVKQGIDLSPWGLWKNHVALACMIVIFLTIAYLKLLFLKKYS
SMILES,outcome [1],outcome [2],outcome [3],AC50 [4],outcome [5],outcome [6],outcome [7],outcome [8],outcome [9],outcome [10],outcome [11],outcome [12],AC50 [13],outcome [14],outcome [15],outcome [16],outcome [17],outcome [18],outcome [13],AC50 [9]
CC(C)(O)c1ccc(CNC(=O)c2cccnc2Oc2ccc(F)cc2)cc1,inactive,inactive,inactive,67.4 µM (active),inactive,inactive,inactive,inactive,inactive,inactive,inactive,inactive,29.5 µM (active),inactive,inactive,inactive,inactive,inactive,,
C/C=C/c1ccc(OC)cc1,inactive,inactive,inactive,50 µM (active),inactive,inactive,inactive,inactive,inactive,inactive,inactive,inactive,,inactive,inactive,inactive,inactive,inactive,inactive,
Oc1ccc(O)cc1,inactive,inactive,inactive,50 µM (active),inactive,inactive,inactive,inactive,inactive,inactive,inactive,inactive,,inactive,inactive,inactive,inactive,inactive,inactive,
CC1(C)C(=O)NC(=O)N1CO,inactive,inactive,inactive,50 µM (active),inactive,inactive,inactive,inactive,inactive,inactive,inactive,inactive,,inactive,inactive,inactive,inactive,inactive,inactive,
S=c1[nH]c2ccccc2s1,inactive,inactive,inactive,10.1 µM (active),inactive,inactive,inactive,inactive,inactive,inactive,inactive,inactive,,inactive,inactive,inactive,inactive,inactive,inactive,
Cc1cc(Cc2ccc(N)c(C)c2)ccc1N,inactive,inactive,inactive,50 µM (active),inactive,inactive,inactive,inactive,,inactive,inactive,inactive,50 µM (active),inactive,inactive,inactive,inactive,inactive,,33.6 µM (active)
O=[Si]=O,inactive,inactive,inactive,76.6 µM (active),inactive,inactive,inactive,inactive,inactive,inactive,inactive,inactive,,inactive,inactive,inactive,inactive,inactive,inactive,
